# In the library only some 22% were active in any assay of this set; here they are far more common.
# LmPK inh: qHTS Assay for Inhibitors of Leishmania Mexicana Pyruvate Kinase (LmPK); actives 0.37% (n = 290,000); Q27686; purified LmPK, Kinase-Glo ATP luminescence, 1 h; Potency, µM (highest dose often 57.5 µM), hits mostly inhibitors
# Target sequence (Q27686 whole entry, looked up): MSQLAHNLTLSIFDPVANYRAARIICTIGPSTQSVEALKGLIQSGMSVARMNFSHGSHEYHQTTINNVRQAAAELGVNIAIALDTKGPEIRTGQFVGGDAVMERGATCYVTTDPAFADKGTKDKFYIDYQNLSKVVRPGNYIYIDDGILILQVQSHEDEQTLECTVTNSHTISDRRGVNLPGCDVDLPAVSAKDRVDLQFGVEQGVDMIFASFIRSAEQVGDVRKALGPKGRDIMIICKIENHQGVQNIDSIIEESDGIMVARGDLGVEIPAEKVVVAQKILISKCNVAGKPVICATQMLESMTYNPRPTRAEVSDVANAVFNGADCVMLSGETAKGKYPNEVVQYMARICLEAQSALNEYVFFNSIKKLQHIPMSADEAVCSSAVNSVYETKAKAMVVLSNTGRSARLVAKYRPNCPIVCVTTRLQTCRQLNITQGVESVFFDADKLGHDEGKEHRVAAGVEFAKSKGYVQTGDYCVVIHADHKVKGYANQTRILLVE
#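 Kinase-Glo luminescence read after 1 h RT reaction of 0.1 nM LmPK with 0.5 mM PEP and 0.1 mM ADP. Activity scaled between uninhibited and enzyme-free controls.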
# CHX counter: Cycloheximide Counterscreen for Small Molecule Inhibitors of Shiga Toxin. cell reporter, cycloheximide protein synthesis inhibition counterscreen. max response, %. actives 12% (n = 300,000). AID 2314, 2010; in the data active = max response mostly above about 13%, no sharp cut-off; inactive = mostly below about 14%; also: read at 38.3 µM for the half of the compounds with a filed dose
# Shiga toxin inh: A qHTS for Small Molecule Inhibitors of Shiga Toxin; Vero cells, Shiga toxin protein synthesis inhibition reporter; actives 9.2% (n = 290,000); AID 2315, 2010; inhibition, % at 38.7 µM; in the data active = inhibition mostly above about 28%, no sharp cut-off; inactive = mostly below about 43%
# Pf growth 96h: Primary qHTS for delayed death inhibitors of the malarial parasite plastid, 96 hour incubation. P. falciparum luciferase reporter growth, 96 h. Potency, µM (highest dose often 28.7 µM), most hits filed as inhibitors. actives 6.9% (n = 320,000)
#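 P. falciparum expressing integrated firefly luciferase, in erythrocytes at 2% hematocrit, 0.05% parasitemia, incubated with compounds 96 h at 37 C, 5% CO2. Growth inhibition read as loss of luminescence; two-generation exposure targets delayed-death apicoplast inhibitors.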
# Pf growth 48h: Primary qHTS for delayed death inhibitors of the malarial parasite plastid, 48 hour incubation. Potency, µM (top dose mostly 28.7 µM), usual class: inhibitors. P. falciparum luciferase growth in erythrocytes, 48 h. AID 504832, 2011. actives 5.9% (n = 310,000)
#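 Growth was read as firefly luciferase luminescence after a 48 h, 37 C, 5% CO2 exposure of compounds to reporter-bearing P. falciparum cultures (0.1% parasitemia, 2% hematocrit final) in Albumax-supplemented RPMI 1640.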
# Hits are given with their value; i = inactive; ? = inconclusive; nt = not tested or not shown; [ ] = remark or other dose. Unless noted, calls follow the shape of the dose curve; as a rule, active = well fitted inhibition curve with a large enough effect; inconclusive = small, poorly fitted or top-dose-only effect, or another doubt; inactive = no such curve, though single readings can be large or run the other way.
SMILES,LmPK inh,CHX counter,Shiga toxin inh,Pf growth 96h,Pf growth 48h
Nc1ccccc1Nc1ccccc1,i,i,i,?,i
CC(=O)Cc1nsc(NC(=O)c2ccc(-c3cccc(C(F)(F)F)c3)o2)n1,i,i,i,i,i
CC1(C)Cc2c(sc(NC(=O)c3ccco3)c2C(=O)O)CO1,i,30,i,i,nt
CCc1nc(SCC(=O)NC2CCCC2)c2c(=O)n(C)c(=O)n(C)c2n1,i,i,i,i,i
O=C(/C=C/c1ccccc1)Nc1ccc(C(=O)N2CCCCC2)cc1,i,i,44,i,i
COc1ccccc1C(=O)NCCC(=O)NCC1COc2ccccc2O1 (configuration not stated),nt,nt,nt,?,i
Cc1ccc(Nc2c(-c3ccco3)nc3ccccn23)cc1,i,30,97,i,?
CS(=O)(=O)N(CC(=O)NCCSCc1ccccc1)c1ccccc1F,i,i,i,?,i
COCc1nnc(NC(=O)c2ccc(S(=O)(=O)N3CCCc4ccccc43)cc2)o1,i,i,i,?,?
O=C(Nc1ccc2c(c1)OCO2)C1CC(=O)N(c2ccc(F)cc2)C1 (configuration not stated),i,i,i,?,i
COc1cc(/C=C2\SC(=Nc3ccccc3OC)NC2=O)ccc1O,i,16,i,i,i
CSc1ccc(/C=N/N2CCN(c3ccccc3)CC2)cc1,i,i,i,i[5.75 µM],i
O=C(CNC(=S)NC(=O)c1ccco1)c1ccccc1,i,37,75,i,i
COc1ccc(C(=O)CCNc2ccc3c(c2)OCCO3)cc1,i,i,58.6,i,i
CCOc1ccccc1N(CC(=O)NC1CCCC1)C(=O)CNC(=O)c1cccs1,i,i,i,i,i
CCNC(=S)N1CCc2cc(OC)c(OC)cc2C1COc1ccc(F)cc1 (configuration not stated),i,i,i,8.28µM,?
S=C(NCCc1ccccn1)Nc1cccc(Cl)c1,i,i,i,i,i
O=c1c(O[C@@H]2O[C@H](CO)[C@H](O)[C@H](O)[C@H]2O)c(-c2ccc(O)c(O)c2)oc2cc(O)cc(O)c12,i,i,i,nt,nt
CS(=O)(=O)c1ccc(-c2nnc(NC(=O)c3ccc(S(=O)(=O)N4CCCC4)cc3)o2)cc1,nt,nt,nt,7.4µM,13µM
Cc1nnc(SCC(=O)Nc2cc(Cl)ccc2Cl)n1CC1CCCO1 (configuration not stated),i,i,i,i,i
Cc1ccc(-c2cc(C(=O)NN3CCOCC3)c3cc(Br)ccc3n2)o1,i,i,i,5.22µM,i
CC(C)(C)c1cc(CCC(=O)NCc2ccccn2)cc(C(C)(C)C)c1O,i,i,i,12µM,?
NC(=O)c1ccc(-c2ncc(-c3ccccc3)o2)cc1,i,43.6,85.3,?,i
CC/C(=N\OC(=O)c1ccc(OC(C)C)cc1)c1ccc(C)cc1,i,i,i,15µM,nt
Cc1ccc(C(=O)/C=C\Nc2ccc(C)c(C)c2)cc1,i,100,109,i,i
SMILES,LmPK inh,CHX counter,Shiga toxin inh,Pf growth 96h,Pf growth 48h
O=C(CN1CCN(S(=O)(=O)c2ccc(Br)cc2)CC1)Nc1ccccc1F,i,i,i,i,i
O=C1c2ccccc2C(Nc2cccnc2)N1Cc1ccc2c(c1)OCO2 (configuration not stated),i,i,i,1.47µM,i
COc1ccc2nc(NC(=O)C34CC5CC(CC(NC(C)=O)(C5)C3)C4)sc2c1,i,49.0,44.8,i,i
Nc1nc(-c2ccc(Cl)cc2)nn1C(=O)c1cccs1,i,i,i,13.1µM,i
Cc1ccc(S(=O)(=O)N2CCN(CC(=O)Nc3ccccc3C(=O)NC3CC3)CC2)cc1,nt,nt,nt,i,?
COc1cccc(-c2csc(N3CCN(CC(=O)NNC(=O)c4ccc(Cl)cc4)CC3)n2)c1,i,i,i,?,i
CN1CCCN(S(=O)(=O)c2cccc(C(F)(F)F)c2)c2nc3ccccc3nc21,nt,nt,nt,i,i
Cc1ccccc1C(=O)Nc1ccnn1C1CCN(C(=O)c2cnsn2)CC1,i,i,i,i,i
CCOC(=O)C1=C(C)N(c2ccccc2)C(=O)C1,i,i,i,10µM,i
CC1=C(C(=O)OC2CCCCC2)C(c2ccc(F)cc2)NC(=O)N1 (configuration not stated),i,i,i,9.28µM,i
Cc1ccc(C(=O)Nc2ccc3c(c2)C(=O)NC3=O)cc1,i,13.9,i,i,i
Nc1ncnc(Nc2ccc(F)c(Cl)c2)n1,i,19,57,i,i

# Screening data (PubChem)
